From PubChem BioAssay (EPA / NIEHS)
Results filed as inconclusive are left out. The source made the active and inactive calls. The calls were made as follows: active = hit-call score of the fitted dose curve at least 0.9, where 1 is the maximum; inconclusive = response in the unintended direction; inactive = score below 0.9.

Target: Androgen receptor (Homo sapiens) (UniProt P10275)
Experiment: ATG_AR_TRANS: Attagene TRANS-FACTORIAL HepG2 Assay for human Androgen Receptor (AR) (AID 2282973)
Details: HepG2 Attagene TRANS-FACTORIAL AR reporter transcription
In short: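 HepG2 cells transiently transfected with AR-Gal4 chimera and GAL4-UAS reporter units; chemical exposure 24 h. Reporter mRNA quantified by RT-PCR with fluorescent labelling and capillary electrophoresis; gain-of-signal fitted against DMSO.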

Androgen receptor (Homo sapiens), sequence (P10275 whole entry, looked up): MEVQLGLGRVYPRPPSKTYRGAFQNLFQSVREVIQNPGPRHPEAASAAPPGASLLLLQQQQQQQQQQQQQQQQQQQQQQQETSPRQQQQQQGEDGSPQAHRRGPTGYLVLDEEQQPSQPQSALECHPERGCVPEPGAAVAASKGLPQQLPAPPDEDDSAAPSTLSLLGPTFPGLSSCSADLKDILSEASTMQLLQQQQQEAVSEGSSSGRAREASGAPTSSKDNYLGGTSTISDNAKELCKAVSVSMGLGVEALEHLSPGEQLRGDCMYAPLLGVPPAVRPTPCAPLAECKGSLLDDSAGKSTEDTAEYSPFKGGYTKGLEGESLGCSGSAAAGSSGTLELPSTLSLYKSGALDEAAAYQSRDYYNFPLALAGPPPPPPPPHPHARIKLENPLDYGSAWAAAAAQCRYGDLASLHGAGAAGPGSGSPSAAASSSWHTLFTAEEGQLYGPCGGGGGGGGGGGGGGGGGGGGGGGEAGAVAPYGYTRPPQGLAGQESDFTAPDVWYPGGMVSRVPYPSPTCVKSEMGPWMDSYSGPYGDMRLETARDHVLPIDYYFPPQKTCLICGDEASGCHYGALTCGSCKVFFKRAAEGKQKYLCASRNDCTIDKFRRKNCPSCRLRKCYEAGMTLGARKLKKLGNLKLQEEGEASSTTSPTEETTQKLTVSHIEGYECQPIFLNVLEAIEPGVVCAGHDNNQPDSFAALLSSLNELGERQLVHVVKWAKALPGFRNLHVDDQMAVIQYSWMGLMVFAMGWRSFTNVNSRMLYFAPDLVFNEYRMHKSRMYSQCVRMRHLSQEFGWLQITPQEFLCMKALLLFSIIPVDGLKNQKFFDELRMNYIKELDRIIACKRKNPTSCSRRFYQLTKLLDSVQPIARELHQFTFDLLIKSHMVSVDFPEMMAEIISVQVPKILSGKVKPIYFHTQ

**Q.** How did the outcome turn out when `CCOC(=O)[C@H](O)[C@@H](O)C(=O)OCC` was run?
**A.** Its outcome is “inactive”.

**Q.** For `COc1cc(CCC(C)=O)ccc1O`, which outcome is on record?
**A.** Its outcome is “inactive”.

**Q.** `CC(C)(C)c1n[nH]c(=O)n(N)c1=O` was tested. Which outcome did it give?
**A.** Its outcome is “inactive”.

**Q.** How did the outcome turn out when `Nc1ccnc(=O)[nH]1` was run?
**A.** Its outcome is “inactive”.

**Q.** How did the outcome turn out when `C[C@H]1C[C@@H]2[C@H]([C@@H](O)C[C@@]3(C)[C@H]2CC[C@]3(O)C(=O)CO)[C@@]2(C)C=CC(=O)C=C12` was run?
**A.** The outcome was “inactive”.

**Q.** How did the outcome turn out when `CC(C)(CO)COC(=O)C(C)(C)CO` was run?
**A.** The outcome was “inactive”.

**Q.** `C=CCOCC(O)CCl` (stereo not drawn) was tested. Which outcome did it give?
**A.** The outcome was “inactive”.

**Q.** How did the outcome turn out when `CC1CCC(C(=O)O)CC1` (stereo not drawn) was run?
**A.** The outcome was “inactive”.

**Q.** `CCc1ccc(C(c2ccc(CC)cc2)C(Cl)Cl)cc1` was tested. Which outcome did it give?
**A.** The outcome was “inactive”.

**Q.** Which outcome does the source give for `CSc1nnc(C(C)(C)C)c(=O)[nH]1` here?
**A.** Its outcome is “inactive”.

**Q.** With `CCC(C)NC(N)=O` (stereo not drawn) as the molecule, how does the outcome read?
**A.** Its outcome is “inactive”.

**Q.** Which outcome does the source give for `FC1(F)C=CC(F)(F)C1(F)F` here?
**A.** The outcome was “inactive”.

**Q.** With `CCCCCCCCCc1ccc(OCCO)cc1` as the molecule, how does the outcome read?
**A.** Its outcome is “inactive”.

**Q.** `O=S(=O)(O)c1ccc(Nc2nc(Nc3ccc(C=Cc4ccc(Nc5nc(Nc6ccc(S(=O)(=O)O)cc6)nc(N(CCO)CCO)n5)cc4S(=O)(=O)O)c(S(=O)(=O)O)c3)nc(N(CCO)CCO)n2)cc1` was tested. Which outcome did it give?
**A.** The outcome was “inactive”.

**Q.** Which outcome does the source give for `COc1ccc2c(c1)c(CC(=O)O)c(C)n2C(=O)c1ccc(Cl)cc1` here?
**A.** The outcome was “inactive”.

**Q.** Which outcome does the source give for `O=C[C@H](O)[C@H](O)[C@H](O)CO` here?
**A.** Its outcome is “inactive”.

**Q.** `CC(C)(C)NC(N)=O` was tested. Which outcome did it give?
**A.** The outcome was “inactive”.

**Q.** How did the outcome turn out when `CC=CC(F)(F)C(F)(F)C(F)(F)F` was run?
**A.** Its outcome is “inactive”.

**Q.** For `COc1ccccc1OCC(O)CO` (stereo not drawn), which outcome is on record?
**A.** The outcome was “inactive”.

**Q.** How did the outcome turn out when `C=CC(F)(F)C(F)(F)C(F)(F)C(F)(F)F` was run?
**A.** The outcome was “inactive”.

**Q.** Which outcome does the source give for `CC/C=C\C/C=C\C/C=C\CCCCCCCC(=O)OC` here?
**A.** The outcome was “inactive”.

**Q.** With `O=C(c1ccccc1)c1ccc(Cl)cc1` as the molecule, how does the outcome read?
**A.** The outcome was “inactive”.

**Q.** `CCCCCCCC1CCCC1=O` (stereo not drawn) was tested. Which outcome did it give?
**A.** Its outcome is “inactive”.
